Results filed as inconclusive are left out. Values without a mark were called inactive. Active and inactive are the calls of the source. Calls come from the whole dose curve; as a rule, active = well fitted curve in the direction sought with a large enough effect; inconclusive = small, poorly fitted or top-dose-only effect, or another doubt; inactive = no such curve, though single readings can be large; an effect the other way counts as inactive or inconclusive.
biological target: Calcium and integrin-binding protein 1 (Homo sapiens) (UniProt Q99828); test: Primary qHTS for Identification of Calcium Integrin Binding Protein 1 (CIB1) Competitor (AID 1508620); settings: CIB1-GST / FITC-alphaIIb peptide fluorescence polarization; series mostly up to 57.7 µM; activity change, negative = inhibition: at the top concentration;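 note: GST tagged CIB1 binding a fluorescein labelled alphaIIb integrin peptide tracer; top concentration of the series differs between compounds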
Sequence (Q99828 whole entry, looked up): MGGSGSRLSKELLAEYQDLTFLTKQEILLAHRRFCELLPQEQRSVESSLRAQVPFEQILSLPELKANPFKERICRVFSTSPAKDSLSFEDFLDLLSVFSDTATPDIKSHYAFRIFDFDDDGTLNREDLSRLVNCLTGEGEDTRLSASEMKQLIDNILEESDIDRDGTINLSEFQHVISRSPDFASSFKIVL
Method in brief: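 CIB1-GST (1 uM final) and compound incubated 15 min at room temperature before adding FITC-alphaIIb peptide tracer (100 nM final). Competition for binding read by fluorescence polarization (ex 480, em 540) after another 15 min at room temperature.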
% is set by controls: 0 for no effect and ±100 for the full control effect.

Compound | activity change, negative = inhibition [%] | Potency
NCc1c[nH]c(=S)n1[C@H]1CCc2c(F)cc(F)cc2C1 | 1.38 | 
Cc1cn([C@@H]2C[C@@H](O)[C@H](CO)O2)c(=O)[nH]c1=O | 2.24 | 
CC1CNc2c(cccc2S(=O)(=O)N[C@@H](CCCN=C(N)N)C(=O)N2CC[C@@H](C)C[C@@H]2C(=O)O)C1 (stereo partly specified) | -3.18 | 
COc1ccc(-c2cc3nccn3c(Nc3ncccc3C(N)=O)n2)cc1OC |  | inactive
CCN1C[C@H](C)n2c(c(O)c3c(=O)n(Cc4ccc(F)c(Cl)c4)nc(C(=O)NC)c32)C1=O |  | inactive
COc1cc2nccc(Oc3ccc(NC(=O)Nc4cc(C)on4)c(Cl)c3)c2cc1OC |  | inactive
CCCCOCCOc1nc(-c2ccc(C(=O)O)c(F)c2)sc1C | -1.21 | 
CS(=O)(=O)c1ccc(C2=C(c3ccccc3)C(=O)OC2)cc1 |  | inactive
NC(=O)c1noc([C@H](CCCC2CCCCC2)CC(=O)NO)n1 |  | inactive
CCC(=O)N1CCN(c2ccc(-n3c(=O)ccc4cnc5ccc(-c6cnc7ccccc7c6)cc5c43)cc2C(F)(F)F)CC1 |  | inactive
N#CC(c1ccc(Cl)cc1)c1c(Cl)cc(-n2ncc(=O)[nH]c2=O)cc1Cl (stereo unspecified) | -0.972 | 
OC(c1cc(C(F)(F)F)nc2c(C(F)(F)F)cccc12)C1CCCCN1 (stereo unspecified) | 0.56 | 
COc1cc([C@@H]2c3cc4c(cc3[C@@H](O[C@@H]3O[C@@H]5CO[C@@H](C)O[C@@H]5[C@H](O)[C@@H]3O)[C@H]3COC(=O)[C@H]23)OCO4)cc(OC)c1O | -0.147 | 
CCc1cc(-c2n[nH]c(C)c2-c2ccc3c(c2)OCCO3)c(O)cc1O | -0.646 | 
Cc1cnc(-c2cc(N3CCN(C(=O)CCS(C)(=O)=O)CC3)ncc2Cl)c(C)c1 |  | inactive
CN1c2ccccc2C(=O)N2CCc3c([nH]c4ccccc34)C21 (stereo unspecified) |  | inactive
CC(C)(C)c1nc(-c2cccc(NS(=O)(=O)c3c(F)cccc3F)c2F)c(-c2ccnc(N)n2)s1 |  | inactive
CN1N=C(N)c2cn([C@@H]3O[C@H](COP(=O)(O)O)[C@@H](O)[C@@H]3O)c3ncnc1c23 | -5.81 | 
Nc1[nH]nc2nnc(-c3c(-c4ccccc4)nn4ccccc34)cc12 |  | inactive
Cc1ccccc1-n1c(Cn2nc(-c3cccc(O)c3)c3c(N)ncnc32)nc2cccc(C)c2c1=O |  | inactive

system: not listed separately; test: Primary qHTS for small molecule stabilizers of the endoplasmic reticulum resident proteome: Secreted ER Calcium Modulated Protein (SERCaMP) assay (AID 1508630); settings: SH-SY5Y GLuc-SERCaMP (Gaussia luciferase released on ER calcium loss) secretion, thapsigargin, luminescence; series mostly up to 38.4 µM; activity change, negative = inhibition: at the top concentration
Method in brief: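 The SH-SY5Y reporter protocol was run at 3 concentrations up to 38.3 uM (primary) or 11 concentrations (follow-up): 16 h compound, 100 nM thapsigargin for 4 h, then extracellular luciferase luminescence.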

Compound | activity change, negative = inhibition | Potency
Cc1nn(Cc2ccccc2Cl)c(C)c1CN(C)CC(O)COc1ccc(Cl)cc1 (stereo unspecified) | 180% | 
CCC(=O)NCC[C@@H]1CCc2ccc3c(c21)CCO3 | 113% | 
COc1c(C)cnc(Cn2cnc3c(Cl)nc(N)nc32)c1C | 0% | 
CCN(CC)CCCCNc1nc2cc(Cl)c(Cl)cc2nc1-c1ccc(-c2cccs2)s1 | 399% | 
N[C@@H](CC(=O)N1CCn2c(nnc2C(F)(F)F)C1)Cc1cc(F)c(F)cc1F | 83.3% | 
O=C(O)c1nc(=O)[nH]c(=O)[nH]1 | 9.88% [at 21.6 µM] | 
O=C(c1ccc(C(=O)N2CCC(N3CCCC3)CC2)c(Nc2ccccc2)c1)N1CCC(N2CCCC2)CC1 | 61.1% | 
Cc1ccc(C2=Nc3ccc(Cl)cc3OC2)cc1 | 2.39% | 
CCn1c(-c2nonc2N)nc2cncc(CNC3CCNCC3)c21 | 56.1% | 
CN(C)CCN(Cc1ccc(Cl)cc1)c1ccccn1 | 57.8% | 
NC1(C(=O)N[C@@H](CCO)c2ccc(Cl)cc2)CCN(c2ncnc3[nH]ccc23)CC1 | 51.3% | 
CN1CCN(c2cccc(Nc3nc4c(-c5ccc(S(C)(=O)=O)cc5)cccn4n3)c2)CC1 | 0% | 
COC1CCC(C(=O)c2ccc3nc4c(cc3c2)CCCO4)CC1 (stereo unspecified) | 0% | 
CC[C@H](C=C[C@@H](C)[C@H]1CC[C@H]2[C@@H]3CC=C4C[C@@H](O)CC[C@]4(C)[C@@H]3CC[C@]12C)C(C)C | 90.8% [at 21.6 µM] | 
CN(C)CCOc1cc(-c2cn[nH]c2)ccc1NC(=O)C1COc2ccccc2O1 (stereo unspecified) | 45% | 
CN(C)c1nc(Cc2ccc(NC(=O)c3ccc(C(F)(F)F)cc3)cc2)nc(N(C)C)c1CC(=O)O | 14.5% | 
NCc1c[nH]c(=S)n1[C@H]1CCc2c(F)cc(F)cc2C1 | -27.6% | 
Cc1cn([C@@H]2C[C@@H](O)[C@H](CO)O2)c(=O)[nH]c1=O | -23.7% | 

Compound | activity change, negative = inhibition | Potency
CC1CNc2c(cccc2S(=O)(=O)N[C@@H](CCCN=C(N)N)C(=O)N2CC[C@@H](C)C[C@@H]2C(=O)O)C1 (stereo partly specified) | 245% | 
COc1ccc(-c2cc3nccn3c(Nc3ncccc3C(N)=O)n2)cc1OC | -14.8% | 
CCN1C[C@H](C)n2c(c(O)c3c(=O)n(Cc4ccc(F)c(Cl)c4)nc(C(=O)NC)c32)C1=O | 50.5% | 
COc1cc2nccc(Oc3ccc(NC(=O)Nc4cc(C)on4)c(Cl)c3)c2cc1OC | 33.8% | 
CCCCOCCOc1nc(-c2ccc(C(=O)O)c(F)c2)sc1C | 47.8% | 
CS(=O)(=O)c1ccc(C2=C(c3ccccc3)C(=O)OC2)cc1 | 12.8% | 
NC(=O)c1noc([C@H](CCCC2CCCCC2)CC(=O)NO)n1 | -15.8% | 
CCC(=O)N1CCN(c2ccc(-n3c(=O)ccc4cnc5ccc(-c6cnc7ccccc7c6)cc5c43)cc2C(F)(F)F)CC1 | 0% | 
N#CC(c1ccc(Cl)cc1)c1c(Cl)cc(-n2ncc(=O)[nH]c2=O)cc1Cl (stereo unspecified) | -53.7% | 
OC(c1cc(C(F)(F)F)nc2c(C(F)(F)F)cccc12)C1CCCCN1 (stereo unspecified) | 179% | 
COc1cc([C@@H]2c3cc4c(cc3[C@@H](O[C@@H]3O[C@@H]5CO[C@@H](C)O[C@@H]5[C@H](O)[C@@H]3O)[C@H]3COC(=O)[C@H]23)OCO4)cc(OC)c1O |  | inactive
CCc1cc(-c2n[nH]c(C)c2-c2ccc3c(c2)OCCO3)c(O)cc1O |  | inactive
Cc1cnc(-c2cc(N3CCN(C(=O)CCS(C)(=O)=O)CC3)ncc2Cl)c(C)c1 | 21.9% | 
CN1c2ccccc2C(=O)N2CCc3c([nH]c4ccccc34)C21 (stereo unspecified) | 310% | 
CC(C)(C)c1nc(-c2cccc(NS(=O)(=O)c3c(F)cccc3F)c2F)c(-c2ccnc(N)n2)s1 | 0% | 
CN1N=C(N)c2cn([C@@H]3O[C@H](COP(=O)(O)O)[C@@H](O)[C@@H]3O)c3ncnc1c23 | 52.4% | 
Nc1[nH]nc2nnc(-c3c(-c4ccccc4)nn4ccccc34)cc12 | 68.8% | 
Cc1ccccc1-n1c(Cn2nc(-c3cccc(O)c3)c3c(N)ncnc32)nc2cccc(C)c2c1=O | 0% | 
